Compound activity deposited in PubChem BioAssay by National Center for Advancing Translational Sciences (NCATS).
The list is not random: actives were taken first. Their share in the collection is about 21%.
Pf growth 48h = inhibits P. falciparum growth in the first generation, 48 h; P. falciparum luciferase growth in erythrocytes, 48 h; Potency, µM (highest dose often 28.7 µM), most hits filed as inhibitors; 310,000 compounds, 5.9% hits; AID 504832
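Firefly luciferase activity from engineered P. falciparum reports growth; inhibitors lower the luminescent signal. Cultures contained 2% hematocrit erythrocytes at 0.1% final parasitemia.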
HCMV antiviral = human cytomegalovirus inhibition; HFF cells, HCMV-luciferase reporter, 72 h; hits give low values; 410,000 compounds, 4.5% hits; activity change, negative = inhibition, % at 57.5 µM; in the data active means activity change below about -60%; inconclusive means no clear call, values can overlap the other calls; inactive means above about -39%
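Human foreskin fibroblasts infected with luciferase-reporter HCMV at MOI 1 PFU/cell, compounds at two doses. Luciferase measured 72 h post infection; normalized to buffer-only basal and Salinomycin (10uM) controls.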
Pf growth 96h = inhibits malaria parasite growth, 96 h; P. falciparum luciferase reporter growth, 96 h; Potency, µM (titrated, usually from 28.7 µM), actives largely listed as inhibitors; 320,000 compounds, 6.9% hits; AID 504834
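Cell-based qHTS: luciferase-tagged P. falciparum in erythrocytes (2% hematocrit, 0.05% parasitemia final) incubated with compounds for 96 hours, 37 C, 5% CO2; luciferase detection reagent then added and luminescence measured.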
HCV inh = blocks hepatitis C virus | Potency, µM (highest dose often 41.8 µM), hits mostly inhibitors | AID 651820 | 340,000 compounds, 3.4% hits | Huh7.5.1 HCVcc-Cre infection, luciferase reporter, 44 h
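Seed cells (1,000/well) for 4 h; treat with compound and infect with HCVcc-Cre, moi about 0.5. Incubate 44 h, then detect luciferase activity.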
Shiga inhibitor = inhibitors of Shiga toxin in Vero cells | Vero cells, Shiga toxin protein synthesis inhibition reporter | inhibition, % at 38.7 µM | AID 2315 | 290,000 compounds, 9.2% hits; in the data active means inhibition mostly above about 28%, no sharp cut-off; inactive means mostly below about 43%
Cycloheximide cs = affects cycloheximide protein synthesis inhibition readout, counter-screen | cell reporter, cycloheximide protein synthesis inhibition counterscreen | max response, % | 300,000 compounds, 12% hits; in the data active means max response mostly above about 13%, no sharp cut-off; inactive means mostly below about 14%; further: read at 38.3 µM for the half of the compounds with a filed dose
Of the large screens only hits and unclear results are named; the others gave an inactive call; ! = a repeat was not active. Unless noted, the call rests on the fitted dose curve; in most records, active means well fitted inhibition curve with a large enough effect; inconclusive means small, poorly fitted or top-dose-only effect, or another doubt; inactive means no such curve, though single readings can be large or run the other way.

Cc1ccccc1NC(=O)C1CCN(C(=O)c2ccc(F)cc2)CC1	none (no result: Pf growth 48h, Pf growth 96h, HCV inh, Shiga inhibitor, Cycloheximide cs)
Cc1cccc(Cn2c(C)c(CNC3CCCCC3)c(C(=O)O)c2C)c1	none (no result: Pf growth 48h, Pf growth 96h, HCV inh, Shiga inhibitor, Cycloheximide cs)
CC(C)c1ccc(NCCC(=O)c2ccc(Br)cc2)cc1	Pf growth 96h 9.28µM
Cc1noc(N)c1C(=O)Nc1ccccc1F	Pf growth 96h inconclusive
O=C(CC(=O)NC1CCCCC1)N/N=C/c1ccccc1[N+](=O)[O-]	Pf growth 96h inconclusive, Shiga inhibitor 46.6, Cycloheximide cs 29.3
O=C(COc1ccc(Cl)cc1)NCc1nnc2c3ccccc3c(-c3ccccc3)nn12	HCMV antiviral inconclusive, Pf growth 96h 13.1µM
Nc1sc2c(c1C(=O)c1ccc(Cl)cc1)CCCC2	none (no result: Pf growth 48h, HCMV antiviral, Pf growth 96h, HCV inh)
COc1cc(CCC(=O)OCC(=O)N(CC(C)C)C2CCS(=O)(=O)C2)cc(OC)c1OC (stereo not drawn)	none (no result: Shiga inhibitor, Cycloheximide cs)
Nc1ccc(N2CCN(c3ccc(F)cc3)CC2)cc1	Pf growth 48h inconclusive, HCMV antiviral -60.3, Pf growth 96h inconclusive
O=C(NCCCN1CCCCC1)c1ccc2c(=O)n(CCc3ccccc3)c(=O)[nH]c2c1	HCV inh 6.3µM
O=C(Cn1cc(S(=O)(=O)c2ccccc2)c(=O)c2cc3c(cc21)OCO3)Nc1ccccc1	none (no result: Pf growth 48h, Pf growth 96h, HCV inh, Shiga inhibitor, Cycloheximide cs)
CCCc1sc(N/N=C/c2ccccn2)nc1-c1ccc(Br)cc1	Pf growth 48h 1.7µM, HCMV antiviral -98, HCV inh 3.2µM
COc1ccc(N(CC(=O)NCc2ccccc2Cl)S(=O)(=O)c2c(C)nn(C)c2C)cc1	none (no result: Pf growth 48h, Pf growth 96h, HCV inh, Shiga inhibitor, Cycloheximide cs)
O=C(COC(=O)c1cccnc1Cl)c1ccc(Cl)s1	none (no result: Pf growth 48h, Pf growth 96h, Shiga inhibitor, Cycloheximide cs)
CCOc1ccc2nc(NC(=O)C3=NN(c4ccccc4)C(=O)CC3)sc2c1	HCV inh inconclusive, Cycloheximide cs 30
COc1ccc(C(C(=O)NC2CCCC2)N(C(=O)Cc2cccs2)C2CC2)cc1OC (stereo not drawn)	none
CCCN1CC(C)C(OC(C)=O)(c2ccccc2)CC1C (stereo not drawn)	none
Cc1cccc(N(C)S(=O)(=O)c2ccc(-c3cc(C)no3)s2)c1	HCMV antiviral -74!
COc1cc2c(-c3ccc(O)cc3)nc3c(c(C)nn3-c3ccccc3)c2cc1OC	Pf growth 48h 15µM, HCMV antiviral -72, HCV inh 11µM
Cc1ccccc1NC(=NCCCN1CC1)Nc1ccccc1C	HCMV antiviral -77, HCV inh inconclusive (no result: Pf growth 48h, Pf growth 96h, Shiga inhibitor, Cycloheximide cs)
COC(=O)c1ccc(OC(=O)CCS(=O)(=O)c2ccc(C)cc2)cc1	none (no result: Shiga inhibitor, Cycloheximide cs)
CCCn1c(N)c(N(CCOC)C(=O)c2c(CC)noc2C)c(=O)[nH]c1=O	none (no result: Shiga inhibitor, Cycloheximide cs)
COc1ccc(CCN(C)C(=O)CSc2nnc(-c3ccco3)o2)cc1OC	none
CC(CCc1ccccc1)NC(=O)c1ccccc1C(=O)O (stereo not drawn)	none
O/N=C/c1cn(-c2ccccc2)nc1-c1ccccc1	HCV inh inconclusive, Cycloheximide cs 14
CC(C)c1ccc(C(C(=O)NC2CCCCC2)N(C(=O)c2csnn2)C2CC2)cc1 (stereo not drawn)	Pf growth 48h 13µM
CCc1ccc(CN(Cc2cn[nH]c2-c2ccc(OC)cc2)C(=O)Nc2cc(Cl)ccc2OC)cc1	none (no result: Pf growth 48h, Pf growth 96h, HCV inh, Shiga inhibitor, Cycloheximide cs)
S=C(NCCc1ccccc1)NCCc1ccccc1	Shiga inhibitor 57, Cycloheximide cs 51
O=C(CSc1nnc(-c2cccc(Br)c2)o1)NCC1CCCO1 (stereo not drawn)	none (no result: Pf growth 48h, Pf growth 96h, HCV inh, Shiga inhibitor, Cycloheximide cs)
O=C(CSc1nc2ccsc2c(=O)n1NC(=O)c1ccccc1)Nc1nccs1	Shiga inhibitor 36, Cycloheximide cs 41
COc1ccccc1C1CCN(C(=O)c2ccc(C(C)(C)C)cc2)CC1	Pf growth 48h 11.7µM, HCMV antiviral inconclusive, Pf growth 96h 7.38µM, HCV inh inconclusive
COc1ccc(NC(=O)CCn2c(=S)[nH]c3ccccc3c2=O)cc1	HCMV antiviral -61, Pf growth 96h inconclusive
Cc1c(-c2nc(N)nc(Nc3ccccc3)n2)oc2ccccc12	Pf growth 96h inconclusive, HCV inh inconclusive, Shiga inhibitor 77, Cycloheximide cs 39
CC(C)c1ccc(O)c(NC(=O)c2cncc(Br)c2)c1	Pf growth 48h inconclusive, Pf growth 96h inconclusive, Shiga inhibitor 36.3, Cycloheximide cs 18.5
O=C(CNC(=O)c1cccc(F)c1)N/N=C/c1cc(Br)ccc1OC(=O)/C=C/c1ccco1	Pf growth 48h 13.1µM, HCMV antiviral -100.7, Pf growth 96h 13.1µM, HCV inh 7.94µM
Cc1cccc(N(Cc2ccccc2)C(=O)c2ccc(CS(C)(=O)=O)cc2)c1	Pf growth 96h inconclusive (no result: HCV inh)
Cc1ccc(N2CCN(CC(O)COc3cccc(C)c3)CC2)cc1 (stereo not drawn)	HCMV antiviral -61.6
O=C(NCCCc1ccncc1)C1CCC(=O)N(Cc2ccc(Cl)cc2)C1 (stereo not drawn)	Pf growth 96h 10µM (no result: HCV inh)
COc1ccc(/C=C/C(=O)c2ccc3c(c2)OCO3)c(OC)c1	Shiga inhibitor 61, Cycloheximide cs 59
Cc1ccc(S(=O)(=O)Nc2ccccc2N2CCOCC2)cc1	HCV inh inconclusive
C=CN1CCCC1=O	none (no result: Pf growth 48h, HCMV antiviral, Pf growth 96h, HCV inh)
Cc1ccc(CC(=O)Nc2ncc([N+](=O)[O-])s2)cc1	Cycloheximide cs 30
Cc1ccc(NC(=O)COc2ccc(N(C)S(=O)(=O)c3ccc(F)cc3)cc2)cc1	Pf growth 48h inconclusive, Pf growth 96h 10µM, HCV inh inconclusive (no result: Shiga inhibitor, Cycloheximide cs)
CC(C)n1cc(CN2CCCC(C(=O)Nc3ccccc3Oc3cccnc3)C2)cn1 (stereo not drawn)	none
COc1ccccc1C(=O)Nc1ccc(C(=O)N2CCCCC2)cc1	Cycloheximide cs 13.1
O=C1Nc2ccccc2/C1=N\N=C\c1ccc(O)c(O)c1	none
COc1ccc(CCN(C)C(=S)Nc2cccc(C)c2)cc1OC	Pf growth 48h 1.65µM, Pf growth 96h inconclusive
O=C(O)c1ccc(/C=N\Nc2ccccn2)cc1	none (no result: Pf growth 48h, Pf growth 96h, Shiga inhibitor, Cycloheximide cs)
